An excerpt weighted towards active compounds, which were near 5.5% of everything screened.
RORg inh – inhibitors of mouse ROR gamma transcriptional activity | Drosophila S2 Gal4-RORgamma UAS-luciferase reporter, 20 h | Potency, µM (top dose mostly 53.6 µM), for inactives: at the top dose activity change, negative = inhibition, actives largely listed as inhibitors | 310,000 compounds, 5.4% hits | AID 2551; further: on the % scale 0 is the no-effect control and ±100 the full control effect; nearly all actives have a fitted effect of over 60% in size
Target sequence (P51450 whole entry, looked up, the tested form may be a part): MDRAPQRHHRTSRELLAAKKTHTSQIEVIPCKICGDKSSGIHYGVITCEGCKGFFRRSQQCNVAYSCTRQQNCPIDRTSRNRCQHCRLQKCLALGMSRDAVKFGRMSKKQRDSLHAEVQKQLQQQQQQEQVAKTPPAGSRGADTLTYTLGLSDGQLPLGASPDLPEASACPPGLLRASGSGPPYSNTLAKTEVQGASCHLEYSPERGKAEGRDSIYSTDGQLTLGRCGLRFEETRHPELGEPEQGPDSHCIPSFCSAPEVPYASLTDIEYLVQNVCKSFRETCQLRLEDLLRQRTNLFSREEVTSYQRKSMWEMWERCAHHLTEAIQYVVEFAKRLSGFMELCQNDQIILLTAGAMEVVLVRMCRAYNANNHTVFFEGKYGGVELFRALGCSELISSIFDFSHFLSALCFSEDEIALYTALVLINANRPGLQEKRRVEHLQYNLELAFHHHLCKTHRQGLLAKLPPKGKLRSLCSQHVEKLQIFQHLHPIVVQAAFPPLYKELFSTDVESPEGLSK
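Stable Schneider cell line, Gal4 DNA-binding domain fused to ROR gamma, UAS-luciferase. Cmpd 1 hr RT → CuSO4 700 uM final → 20 hr RT → luciferase reagent 10 min → luminescence.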
Integrin act MD – integrin-mediated muscular dystrophy alleviation activation; 350,000 compounds, 0.064% hits; alpha7betagal myoblasts, beta-gal FDG fluorescence, 48 h; AID 624291; Potency, µM (doses to about 38.3 µM), without a hit: at the top dose activation, actives largely listed as activators;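 further: 100% = response of the positive control SU9516; nearly all actives have a fitted effect of over 60% in size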
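Alpha7betagal+/- myoblasts (passage 13) were plated 16-24 hr, then exposed to compounds (1:260 dilution of DMSO stock) for 48 hours at 37C. After MPER lysis, β-galactosidase reporter activity was read as FDG fluorescence (ex 480/em 540) after 30 minutes.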
VP16 counter – Gal4-VP16 reporter inhibition counter-screen; Drosophila S2 Gal4-VP16 UAS-luciferase, luminescence, 20 h; Potency, µM (series often up to 53.6 µM), for inactives: top-dose activity, negative = inhibition, usual class: inhibitors; 310,000 compounds, 3.5% hits;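 further: Gal4-VP16 expression switched on by copper sulfate through the metallothionein promoter; on the % scale 0 is the no-effect control and ±100 the full control effect; nearly all actives have a fitted effect of over 50% in size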
Mito fusion yeast – mitochondrial division inhibition or fusion activation | S. cerevisiae fusion-defective mutant growth rescue, CellTiterGlo 48 h | Potency, µM (series often up to 46.1 µM), for the others: top-dose growth rescue (activation), most hits filed as activators | 320,000 compounds, 0.23% hits; further: % of control where 0% means no effect; nearly all actives have a fitted effect of over 45% in size
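Read-out: ATP-based luminescence (CellTiterGlo, 10 min ambient) reporting growth of fusion-defective ts yeast after 48 hours at 37C on glycerol/ethanol YPEG medium in the presence of compound.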
uPA generation – blocks generation of uPA at the cell surface; cell surface uPA generation assay, qHTS; Potency, µM (top dose mostly 38.3 µM), without a hit: at the top dose activity change, negative = inhibition, actives largely listed as inhibitors; 330,000 compounds, 0.31% hits; AID 540303; active means well fitted inhibition curve with a large enough effect; inconclusive means small, poorly fitted or top-dose-only effect; inactive means no such curve, though single readings can be large or run the other way; tested in mouse RAW 264.7 cells; further: on the % scale 0 is the no-effect control and ±100 the full control effect; nearly all actives have a fitted effect of over 55% in size
Chronic BCR inh – blocks chronic active B-cell receptor signaling; ABC-DLBCL IkBa-CBG/CBR reporter, luminescence ratio, 4 h; AID 493014; 340,000 compounds, 0.05% hits; Potency, µM (titrated, usually from 46.1 µM), for inactives: top-dose activity change, negative = inhibition, most hits filed as inhibitors; active means well fitted inhibition curve with a large enough effect in the signal ratio, with a control signal flat, not every such curve was filed as active; inconclusive means small, poorly fitted or top-dose-only effect, or effect the other way, or a change in a side signal; the % refers to the signal ratio;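 further: plate controls were basal doxycycline-induced cells for no effect and cells given 10 µM MG132 for full effect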
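TMD8 ABC-DLBCL cells carrying doxycycline-inducible green luciferase fused to IkappaBalpha plus unfused red luciferase were exposed to compounds (up to 46 uM) for 4 hrs at 37C. Activity came from the overlap-corrected green/red luminescence ratio.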
An asterisk follows results filed as active; ? = inconclusive; · = no result given; ! = not active in a repeat; [ ] = dose if it differs, or a comment. Unless noted, the call rests on the fitted dose curve; in most records, active means well fitted curve in the direction sought with a large enough effect; inconclusive means small, poorly fitted or top-dose-only effect, or another doubt; inactive means no such curve, though single readings can be large; an effect the other way counts as inactive or inconclusive. Potency means the concentration at half of the fitted maximal effect.

SMILES	RORg inh	Integrin act MD	VP16 counter	Mito fusion yeast	uPA generation	Chronic BCR inh
OCCNC(=S)NC1CCCCC1	8.1%	12.7%	7.7%	-4.0%	-1.8%	-11.2%
Cc1ccc(C(=O)NC(=S)NNS(=O)(=O)c2ccccc2)cc1	3.16µM*	-11.6%	14.1µM*	-7.9%	-1.6%	7.3%
COc1cc2nc(N3CCN(c4cc(C)ccc4C)CC3)nc(N)c2cc1OC	15.8µM*	-59.4%	15.8µM*	-44.4%	-17.3%	?
CNC(=O)c1[nH]cnc1C(=O)Nc1cccc(OC)c1	7.08µM*	?	14.1µM*	-1.7%	-19.5%	?
Cc1nn(Cc2ccccc2Cl)c(C)c1C(=O)N1CCN(c2ccccc2)CC1	20.1%	2.3%	5.1%	1.6%	-3.2%	7.2%
COCCN(C(=S)Nc1ccc(OC)cc1)C(C)c1cccs1 (centres undefined)	12.6µM*	-29.3%	?	1.1%	-4.4%	-1.1%
CC(=O)OCCN1C(=O)c2ccc(-c3nc4ccccc4c(=O)o3)cc2C1=O	·	1.4%	·	·	4.5%	·
COC(=O)c1cccc(Nc2c3c(nc4ccccc24)CCC3)c1	28.9%	6.2%	1.1%	6.7%	-19.2%	-14.7%
CC1=NN(C(=O)CCc2ccccc2)C(O)(c2ccncc2)C1 (centres undefined)	1.78µM*	17.3%	?	2.8%	5.1%	-6.6%
COc1cc(Cl)cc(CN2CCC(CCC(=O)NC3CC3)CC2)c1OC	-6.8%	7.08µM*	-2.4%	-2.4%	5.1%	2.4%
CO[C@H]1OC[C@@]2(C)[C@@H]3C4=C(CN2C(=O)OC(C)(C)C)[C@H](C)[C@H](CO)[C@H](CO)[C@H]4CC[C@H]13	-8.1%	·	6.4%	·	·	·
Cc1ccc(CNC(=O)CN2N=C(c3ccc(C)cc3)CCC2=O)cc1	·	·	·	·	·	-18.2%
CCOCCCN(C(=O)Cn1nnc(-c2ccc(OC)c(OC)c2)n1)C(C(=O)NCC1CCCO1)c1ccc(F)cc1 (centres undefined)	-12.9%	-38.5%	8.6%	-1.5%	3.5%	9.2%
Cn1nc(C#N)c(=O)[nH]c1=O	·	0.0%	·	·	-0.1%	·
COc1ccc(/C=N/NC(=O)c2cccc(NC(C)=O)c2)c(OC)c1	20.2%	-4.9%	-7.7%	28.5%	3.9%	?
Cn1c(=O)c(C(=O)NNC(=O)c2cccc(Cl)c2)c(O)c2ccccc21	14.1µM*	0.0%	17.8µM*	-12.7%	-3.5%	?
C=C(C)CNC(=S)Nc1sc2c(c1C(=O)OCC)CC(C)(C)OC2	1.41µM*	-12.7%	1.41µM*	-1.0%	6.5%	1.0%
C/C(O)=C(\C#N)c1nc2ccccc2[nH]1	?	-6.4%	14.1µM*	1.6%	-3.7%	?
S=c1[nH]nc(-c2ccncc2)n1/N=C/c1cccc2ccccc12	-9.8%	·	-8.7%	-0.9%	·	?
CCCC(=O)NC(c1ccc(N(C)C)cc1)c1ccc2cccnc2c1O (centres undefined)	2.51µM*	-48.6%	2.82µM*	-2.3%	-17.1%	-14.4%
C=C1CC[C@H](O)C/C1=C/C=C1\CCC[C@]2(C)[C@@H]([C@H](C)CCCC(C)(C)O)CC[C@@H]12	?	·	11.2µM*!	·	·	·
Cc1ccc(-c2n[nH]c(=S)n2Cc2ccccc2)cc1	2.82µM*	-11.7%	6.31µM*	12.4%	·	6.3%
COc1cccc(-c2ccc(NC(=O)C3CCCN(Cc4ccccn4)C3)cc2)c1 (centres undefined)	·	-9.0%	·	·	·	·
COc1ncc2nc(-c3cccs3)c(=O)n(C)c2n1	-31.1%	·	4.0%	·	·	·
O=C(NCc1ccccn1)C1(C(F)(F)F)C/C(=C\Cc2ccccc2)CCCO1 (centres undefined)	14.8%	·	8.0%	·	·	·
SMILES	RORg inh	Integrin act MD	VP16 counter	Mito fusion yeast	uPA generation	Chronic BCR inh
NC(=S)COc1ccccc1	22.4µM*	-5.1%	-18.7%	-1.1%	-1.7%	?
CC(=O)N(C)c1ccc(N=Nc2ccc3ncccc3c2)cc1	·	?	·	·	-14.7%	·
CCOC(=O)/C(=C/c1ccc(OC(=O)c2ccncc2)cc1)C(C)=O	?	-2.0%	16.8%	-6.7%	0.6%	?
CCCn1c(NC(=O)C2CCN(S(=O)(=O)c3cccs3)CC2)nc2ccccc21	1.41µM*	-48.1%	4.47µM*	4.8%	-8.3%	?
O=C(c1ccco1)N1N=C(c2ccc(Br)cc2)CC1(O)C(F)(F)F (centres undefined)	7.08µM*	-12.5%	?	3.9%	0.4%	0.2%
COc1ccc2c(Cl)c(C(=O)N/N=C/c3cccnc3)sc2c1	?	-23.3%	-17.6%	-1.1%	-1.1%	-13.6%
CCCn1c(-c2ccc(F)cc2)nc2c(NC3CCN(Cc4ccccc4)CC3)nc(C)nc21	?	·	-15.9%	·	·	·
FC(F)(F)c1cccc(Cc2noc(CN3C[C@@H]4CCC[C@H]3C4)n2)c1	10.8%	10.7%	7.9%	3.9%	2.0%	4.1%
CCCn1c(=O)c(C(=O)NCCc2ccccc2)c(O)c2ccccc21	-73.2%	9.8%	?	-1.5%	2.2%	9.5%
O=C(CCNC(=O)c1ccc(Cl)cc1)Nc1cccc(S(=O)(=O)N2CCCCC2)c1	·	-17.7%	·	2.1%	-5.4%	-1.0%
O=C1C=C(N2CCOCC2)C2(CCCCC2)O1	11.2µM*	11.8%	-26.7%	3.9%	-1.3%	?
CN=c1scc(-c2cccs2)n1/N=C/c1ccc(O)c(O)c1O	1.12µM*	-25.4%	1.41µM*	5.7%	-19.0%	7.3%
COc1ccc(-c2nn(-c3ccccc3)cc2/C=N/Nc2ccc3ccccc3n2)cc1OC	1.78µM*	10.5%	5.01µM*	?	-10.3%	-12.5%
N=C1/C(=C/c2cccn2-c2ccc([N+](=O)[O-])cc2)C(=O)N=C2SC=CN12	8.5%	-15.0%	-11.8%	-8.9%	-2.9%	11.9%
O=C(/C=C/c1ccccc1)NC(NC(=S)Nc1cccc(O)c1)C(Cl)(Cl)Cl (centres undefined)	8.3%	-46.0%	?	1.1%	-1.0%	19.5%
CC(=O)CSc1ccc(-c2nc3cc(C)c(C)cc3[nH]2)cn1	-8.2%	3.9%	1.2%	-1.7%	-17.3%	-6.9%
CC1(C)[C@@H](O)CC[C@]2(C)C3C(O)C=C4[C@H]5C[C@@](C)(C(=O)O)CC[C@]5(C)CC[C@]4(C)[C@]3(C)CC[C@@H]12 (some centres undefined)	-39.3%	·	0.0%	1.5%	·	1.0%
COc1ccc2c(c1)C(=O)[C@H](OC(=O)N[C@H]1CCCc3ccccc31)[C@@H](c1ccc(OC)c(Br)c1)O2	-2.9%	·	2.0%	·	·	·
O=C(Nc1cc(C(F)(F)F)ccc1N1CCOCC1)c1ccccc1	5.1%	-17.0%	1.3%	6.4%	0.9%	?
CCOC(=O)c1cccc(C(=O)Nc2nc3ccc(OC)cc3s2)n1	11.2µM*	44.3%	?	6.9%	?	-13.9%
